We go through eight molecules from PubChem BioAssay (Tox21).

Test [1] in a line: qHTS assay for small molecule agonists of the p53 signaling pathway (AID 651631; calls by dose curve; note: nearly all actives have a fitted effect of over 15% in size; note: potency is the fitted concentration of half-maximal effect). In a few lines:
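HCT-116 cells carrying a stable p53 response element–beta-lactamase reporter were plated, rested 5 h at 37 °C, then exposed to compound in DMSO for 16 h at 37 °C; reporter activity was read as FRET substrate fluorescence after 2 h at room temperature.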

Test [2] can be described thus: qHTS assay for small molecules that induce genotoxicity in human embryonic kidney cells expressing luciferase-tagged ATAD5 (AID 651632). Note: nearly all actives have a fitted effect of over 15% in size. Note: potency is the fitted concentration of half-maximal effect. In a few lines:
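HEK293T cells carrying a luciferase reporter tagged to ATAD5 were exposed to compound or DMSO vehicle for 16 hr at 37C, 5% CO2. Amplite was added, and after 30 min at room temperature luciferase activity was read as a marker of ATAD5 induction.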
Background: Quantitative high-throughput screening tests each substance at several concentrations.

Test [3] in a line: qHTS assay for small molecules that induce genotoxicity in human embryonic kidney cells expressing luciferase-tagged ATAD5 - cell viability (AID 651634; calls by dose curve; note: nearly all actives have a fitted effect of over 25% in size; note: potency is the fitted concentration of half-maximal effect). In a few lines:
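HEK293T cells expressing luciferase-tagged ATAD5 were exposed to compound or DMSO for 15.5 hr at 37C, 5% CO2. Viability was then read as live-cell protease activity by CellTiter-Fluor fluorescence after 30 min at 37C.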

The nature of test [4]: qHTS assay for small molecule disruptors of the mitochondrial membrane potential - cell viability (AID 720634; calls by dose curve;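 note: human HepG2 liver cancer cells; series mostly up to about 83 µM; nearly all actives have a fitted effect of over 20% in size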). In a few lines:
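HepG2 cells seeded overnight at 37 C, then exposed to compound or DMSO for 1 hr at 37 C, 5% CO2. m-MPI dye added, then CellTiter-Glo for 30 min at room temperature; viability read as ATP luminescence.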

Test [5] can be described thus: qHTS assay to test for compound auto fluorescence at 590 nm (red) in HepG2 cells (AID 720674). The method, boiled down: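 HepG2 cells, 2,000 per well in MEM with 10% FBS, attached overnight at 37 C, then got 23 nL compound or DMSO. After 1 hr at 37 C, 5% CO2, red fluorescence was read at 540/590 nm against Rose Bengal sodium as reference.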
The nature of test [6]: qHTS assay to test for compound auto fluorescence at 535 nm (green) in HepG2 cells (AID 720675).
A short description of test [7]: qHTS assay to test for compound auto fluorescence at 460 nm (blue) in HEK293 cells (AID 720678). The method, boiled down: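 Intrinsic compound fluorescence is recorded in live HEK293 cultures after overnight incubation at 37C, 5% CO2, using excitation 405 nm and emission 460 nm. Values are referenced to triamterene.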
Test [8] in a line: qHTS assay to test for compound auto fluorescence at 590 nm (red) in HEK293 cells (AID 720679). In a few lines:
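Red autofluorescence, HEK293 cells: 2,000 cells/well; attach 4-5 hr 37C; add 23 nL cpd or DMSO; incubate o/n 37C 5% CO2; read Ex540/Em590; Rose Bengal sodium reference.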

Test [9] is described as follows: qHTS assay to test for compound auto fluorescence at 535 nm (green) in HEK293 cells (AID 720680).
Test [10] is described as follows: qHTS assay to test for compound auto fluorescence at 460 nm (blue) in HEK293 cell free culture (AID 720681). In a few lines: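 Compounds were added to cell-free DMEM with 10% FBS and fluorescence read directly. The blue channel used 405 nm excitation and 460 nm emission, with triamterene as the reference fluorophore.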
A short description of test [11]: qHTS assay to test for compound auto fluorescence at 535 nm (green) in HEK293 cell free culture (AID 720682). The method, boiled down:
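Read-out: 485/535 nm fluorescence intensity, calibrated against fluorescein. Medium only (DMEM + 10% FBS, no cells); test compound or DMSO vehicle added by pintool before plate reading.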

The nature of test [12]: qHTS assay to test for compound auto fluorescence at 590 nm (red) in HEK293 cell free culture (AID 720683). In a few lines: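 Cell-free wells of DMEM with 10% FBS received compound, and intrinsic fluorescence was read at excitation/emission 540/590 nm. Values expressed as equivalence to Rose Bengal sodium.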
A short description of test [13]: qHTS assay to test for compound auto fluorescence at 460 nm (blue) in HepG2 cell free culture (AID 720685). In a few lines: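 Compound (23 nL) or DMSO pinned into cell-free MEM with 10% FBS; blue fluorescence read at 405/460 nm excitation/emission, expressed as auto-fluorescence equivalency to triamterene.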
Test [14] can be described thus: qHTS assay to test for compound auto fluorescence at 535 nm (green) in HepG2 cell free culture (AID 720686).
The nature of test [15]: qHTS assay to test for compound auto fluorescence at 460 nm (blue) in HepG2 cells (AID 720687). The method, boiled down: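 HepG2 cells in MEM with 10% FBS, attached overnight at 37 C, were exposed to compound or DMSO for 1 hr at 37 C, 5% CO2. Blue fluorescence was read at 405/460 nm, with triamterene as reference fluorophore.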
The target of test [16] is Glucocorticoid receptor (Homo sapiens) (UniProt P04150). Kind of test: qHTS assay to identify small molecule agonists of the glucocorticoid receptor (GR) signaling pathway (AID 720691; active = well fitted activation curve with a large enough effect in the signal ratio in the repeat runs, not every such curve was filed as active; the % refers to the signal ratio). The method, boiled down:
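GR-bla HeLa cells (beta-lactamase reporter under glucocorticoid response element) were plated 4 h at 37 C/5% CO2, given compounds in DMSO, and incubated 18 h at 37 C. LiveBLAzer B/G FRET substrate was added for 2 h at room temperature, then fluorescence intensity read.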

Test [17] shares this target. Kind of test: qHTS assay to identify small molecule antagonists of the glucocorticoid receptor (GR) signaling pathway (AID 720692; active = well fitted inhibition curve with a large enough effect in the signal ratio in the repeat runs, not every such curve was filed as active; the % refers to the signal ratio). In a few lines: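 GR-bla HeLa cells (beta-lactamase reporter under glucocorticoid response element) were pre-plated 4 h at 37 C, treated with compounds plus 5 nM dexamethasone (final) for 18 h, then read by LiveBLAzer B/G FRET fluorescence after 2 h.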

Test [18] in a line: qHTS assay for small molecule agonists of the p53 signaling pathway - cell viability (AID 651633; calls by dose curve; note: series mostly up to about 83 µM; nearly all actives have a fitted effect of over 30% in size). In a few lines: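 p53RE-bla cells were treated with compound for 16 hours at 37 C. Cytotoxicity was then measured as CellTiter-Glo luminescence after 30 min at room temperature.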
Test [19] in a line: qHTS assay for small molecule disruptors of the mitochondrial membrane potential (AID 720635). Note: potency is the fitted concentration of half-maximal effect. The method, boiled down:
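HepG2 cells exposed to compound 1 hr at 37C, then Mito-MPS dye 30 min. Ratio read of aggregate (540/590 nm) versus monomer (490/535 nm) fluorescence.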

Test [20] can be described thus: qHTS assay to test for compound auto fluorescence at 590 nm (red) in HepG2 cell free culture (AID 720684). The method, boiled down: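 Compound was pinned into wells holding MEM with 10% FBS and no cells, and red fluorescence was read at Ex/Em 540/590 nm. Signal is expressed as auto fluorescence equivalency relative to Rose Bengal sodium.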

Values without a mark were called inactive. Inconclusive results are not listed. The source made the active and inactive calls. Unless noted, calls come from the whole dose curve; as a rule, active = well fitted curve in the direction sought with a large enough effect in the repeat runs; inconclusive = weak or mixed curves; inactive = no such curve, though single readings can be large; an effect the other way counts as inactive or inconclusive.

Sequence of Glucocorticoid receptor (Homo sapiens) (P04150 whole entry, looked up): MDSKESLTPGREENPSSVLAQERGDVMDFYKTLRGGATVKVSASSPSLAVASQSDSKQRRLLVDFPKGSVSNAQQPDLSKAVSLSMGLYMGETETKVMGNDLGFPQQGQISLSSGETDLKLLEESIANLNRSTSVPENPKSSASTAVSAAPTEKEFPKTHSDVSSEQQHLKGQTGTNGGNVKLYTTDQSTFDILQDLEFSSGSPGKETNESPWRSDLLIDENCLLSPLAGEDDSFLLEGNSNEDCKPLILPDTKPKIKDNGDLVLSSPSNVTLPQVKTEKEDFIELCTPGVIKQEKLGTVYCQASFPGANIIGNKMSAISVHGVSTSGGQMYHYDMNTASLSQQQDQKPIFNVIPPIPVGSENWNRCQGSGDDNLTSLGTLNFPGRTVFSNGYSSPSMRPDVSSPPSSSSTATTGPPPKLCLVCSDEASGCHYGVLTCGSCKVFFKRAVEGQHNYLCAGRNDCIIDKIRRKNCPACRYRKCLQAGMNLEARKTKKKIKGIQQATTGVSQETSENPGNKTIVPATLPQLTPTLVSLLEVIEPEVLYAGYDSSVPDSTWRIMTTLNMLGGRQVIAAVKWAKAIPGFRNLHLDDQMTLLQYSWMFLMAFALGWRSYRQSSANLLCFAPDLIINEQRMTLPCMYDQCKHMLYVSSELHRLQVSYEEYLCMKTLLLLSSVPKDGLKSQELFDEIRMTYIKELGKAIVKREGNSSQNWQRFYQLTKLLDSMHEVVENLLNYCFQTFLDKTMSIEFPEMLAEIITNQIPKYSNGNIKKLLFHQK

With `CN(C)CC/C=C1\c2ccccc2Sc2ccc(Cl)cc21`, the Potency in test [1] was 15 µM (active). Further, the Potency result in [2], in test [3], in test [7], in [10], in test [13] and in test [15] was “inactive” each time. The Potency entry in test [16] and in [17] was “inactive” in each case. For the same molecule, the result in [4], in [5], in [6], in [8], in test [9] and in test [11] was inactive. Besides, the molecule was called inactive in [12] and in test [14].
With `Nc1cccc2c(N)cccc12`, the Potency result in [2], in [18], in [3], in test [7], in test [10] and in test [13] was “inactive” throughout. Also, the Potency entry in test [15] and in test [16] was “inactive” throughout. The call in test [4], in test [5], in test [6], in [8], in [9] and in test [11] was inactive. In addition, the molecule was called inactive in test [12], in [20] and in test [14]. The Potency in [19] was 0.864 µM (active).
With `CCN(Cc1cccc(S(=O)(=O)O)c1)c1ccc(C(=C2C=CC(=[N+](CC)Cc3cccc(S(=O)(=O)O)c3)C=C2)c2ccccc2S(=O)(=O)[O-])cc1`, the Potency result in test [1], in test [2], in test [7], in test [13] and in [15] was “inactive” in each case. In addition, the Potency in test [3] is 15.4 µM (active). For the same molecule, the result in test [5], in [6], in test [8], in [9], in test [11] and in test [12] was inactive. In addition, the result in [20] and in test [14] was inactive.
On to `COc1ccc(C)cc1`, for which the Potency entry in test [1], in test [2], in [7], in test [10], in [13] and in test [15] was “inactive” each time. The Potency result in [16] was “inactive”. The molecule was classed as inactive in [4], in test [5], in [6], in test [8], in test [9] and in test [11]. Besides, the molecule was classed as inactive in [12] and in [14].
For the molecule `O=C(Oc1ccccc1)c1ccc2ccccc2c1O`, the Potency entry in [1], in test [3], in test [7], in test [10], in test [13] and in test [15] was “inactive” throughout. Moreover, the Potency result in test [16] was “inactive”. Also, the Potency in test [2] is 9.69 µM (active). The call in test [5], in test [6], in test [8], in test [9], in test [11] and in [12] was inactive. For the same molecule, the molecule was classed as inactive in [20] and in test [14].
With `O=C(O)c1ccc(O)cc1O`, the Potency entry in test [1], in [18], in [3], in test [7], in [10] and in test [13] was “inactive” in each case. Besides, the Potency entry in test [15] and in [16] was “inactive” throughout. Further, the result in test [4], in test [5], in test [8], in test [9], in [11] and in [12] was inactive. Also, the molecule was called inactive in test [20] and in test [14].
Turning to `CCNc1nc(N)nc(Cl)n1`, the Potency entry in test [1], in test [2], in [3], in test [7], in test [13] and in test [15] was “inactive” throughout. The call in test [4], in test [5], in [6], in test [8], in test [9] and in [11] was inactive. Moreover, the molecule was classed as inactive in test [12], in test [20] and in [14].
With `CC(=O)C(=O)CC(C)C`, the Potency entry in [2], in [18], in test [3], in test [19], in test [7] and in [10] was “inactive” throughout. Also, the Potency entry in test [13], in test [15] and in test [16] was “inactive” each time. Further, the molecule was called inactive in test [4], in test [5], in [6], in test [8], in test [9] and in test [11]. Also, the molecule was classed as inactive in test [12] and in test [14].
